Assay outcomes deposited in PubChem by National Center for Advancing Translational Sciences (NCATS).
This is one part of a sample in which hits are shown more often than they occur.
aSyn tox rescue: qHTS of alpha-syn Inhibitors: NCGC Sytravon Library Screen; S. cerevisiae alpha-synuclein toxicity rescue, BacTiter-Glo growth, 24 h; AID 1347070, 2019; 94,000 tested, 0.02% active; Potency, µM (top dose mostly 46.1 µM), usual class: activators; active = well fitted activation curve with a large enough effect; also: 0% is about no effect
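Growth restoration measured by BacTiter-Glo luminescence after 24 hr at 30 deg C; alpha-synuclein yeast, raffinose-pregrown to mid-log, were added at OD600=0.02 in galactose medium onto pinned compounds.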
* marks the source's active call; other numbers are inactive results; i = inactive. Potency is read from the fitted curve at half-maximal effect.

SMILES	aSyn tox rescue
Cc1ccc(S(=O)(=O)c2cc3cc(C(=O)Nc4ccc(C)cc4C)ccc3oc2=O)cc1	i
COc1ccc(CNC(=O)CCC2N=C3c4ccccc4N=C(SCc4ccc(F)cc4)N3C2=O)cc1 (configuration not stated)	i
Cc1ccc(S(=O)(=O)c2nc(-c3ccc(F)cc3)oc2SCC(=O)c2ccccc2)cc1	i
Cc1ccc2oc(=O)c3cc(C(=O)NCc4ccc(Cl)cc4)sc3c2c1	i
CCN(C(=O)c1c(C)oc2ncnc(N3CCCCC3)c12)c1cc(C)ccc1C	i
COc1ccc(NC(=O)c2cc3c(=O)n(Cc4cccnc4)ccc3nc2C)c(OC)c1	i
Cc1cccc(NC(=O)C2CCCN2S(=O)(=O)c2ccc3nc(-c4ccccc4)[nH]c3c2)c1 (configuration not stated)	i
COc1ccccc1CCNC(=O)Cc1c(C)c2cc3c(C(C)(C)C)coc3c(C)c2oc1=O	i
Cc1cc(C)cc(N(CC(=O)NCCc2ccc(Cl)cc2)S(=O)(=O)c2c(C)noc2C)c1	i
Cc1cc(=O)n2[nH]c(NC(=O)c3cccc(Cl)c3)nc2n1	i
CCCN(CCC)CCCNC(=O)c1cc2c(=O)oc3ccc(C)cc3c2s1	13µM*
O=C(CCSCc1ccc(Cl)cc1)NCc1ccc(F)cc1Cl	i
Cc1cc(Nc2cccc(C(F)(F)F)c2)nc2ccc(NC(=O)Cc3ccc(Cl)cc3)cc12	i
Cc1ccc(C(=O)OCc2cc(=O)n3nc(-c4cccs4)sc3n2)cc1	i
COc1cc(OC)c(NC(=O)NCc2cccn2Cc2ccccc2)cc1Cl	i
COc1ccc(-n2ncc3c2ncn2nc(COc4ccc(Cl)cc4)nc32)cc1	i
O=C(OCc1cc(=O)n2nc(-c3cccs3)sc2n1)c1ccccc1Br	i
COC(=O)c1c(SCC(=O)Nc2ccccc2OC)[nH]c2ccccc2c1=O	i
CCOc1ccc(-c2cc(OC(=O)c3ccccc3)c3c(C)oc(C)c3c(=O)c2)cc1	i
COC(=O)CN1C(=O)C(C)(C)c2cc(S(=O)(=O)Nc3ccc(C(C)C)cc3)ccc21	i
Cc1ccc(/C=C(\C#N)c2nc3ccccc3c(=O)[nH]2)cc1	i
COc1cccc(CNS(=O)(=O)c2c(C)nc3scc(C)n3c2=O)c1	i
COc1cc(/C=C/c2nc3cc(Cl)ccc3c(=O)n2-c2ccc(C)cc2C)cc(OC)c1OC	i
COc1ccccc1-c1nc2c(c(SCc3cc(C)ccc3C)n1)Cc1c(CO)cnc(C)c1O2	i
COc1cccc(NC(=O)N(Cc2c[nH]c3ccccc23)C2CCCCCC2)c1	i
SMILES	aSyn tox rescue
O=C(Cn1ncc2ccc(Cl)cc21)NCc1ccc(F)cc1	i
COc1ccccc1NC(=O)c1c(NCc2ccc(C)o2)sc2c1CCC(C)C2 (configuration not stated)	i
Clc1cccc(N2CCN(c3nc4ccccc4n4nnnc34)CC2)c1	i
Cc1ccc2c(c1)N(C(=O)N1CCC(C(=O)NCCc3ccc(Cl)cc3)CC1)CC(C)O2 (configuration not stated)	i
CCCCOc1ccc(C2=NC(c3ccncc3)=Nc3ccc(OCC)cc3N2)cc1	i
Cc1ccc(-n2nc(C)c3nc(CCC(=O)Nc4ccc(F)cc4)c(=O)n(C)c32)cc1	i
Cn1c(/C(C#N)=C/c2ccc(C(F)(F)F)cc2)nc2ccccc21	2.5µM*
Cc1cc(S(=O)(=O)Nc2ccc(-c3ccc(N4CCCCC4)nn3)cc2)c(C)cc1Cl	i
Cc1ccc(CNC(=O)CSCc2nc(-c3ccc(Cl)cc3)oc2C)cc1	i
COc1ccccc1NC(=O)c1c(C)cc(C)nc1SCC(=O)Nc1cccc(C)c1	i
Cc1ccc(-c2cc(C(=O)N(Cc3ccccc3)Cc3ccco3)no2)cc1F	i
O=C1COc2cc(S(=O)(=O)CCC(=O)N3CCN(c4ccccc4)CC3)c(Cl)cc2N1	i
COc1cc2c(C(=O)N3CCN(c4cccc(C)c4)C(C)C3)cn(CC(C)C)c(=O)c2cc1OC (configuration not stated)	i
COc1ccc(-c2nc3sc(CCNC(=O)c4cc(OC)c(OC)c(OC)c4)c(C)n3n2)cc1	i
CCC1CCCCN1C(=O)CSc1nc(-c2ccc(OC)cc2)cc(C(F)(F)F)n1 (configuration not stated)	i
CCOC(=O)c1ccc(N2C(=O)c3n[nH]c(-c4ccco4)c3C2c2cccc(O)c2)cc1 (configuration not stated)	i
COc1cccc2c1ncc1c(-c3ccc(C)cc3)nn(-c3ccc(F)cc3)c12	i
Cc1ccc(C)c(CN2C(=O)c3ccccc3S(=O)(=O)c3ccc(C(=O)N(C)C4CCCCC4)cc32)c1	i
CCOCCCNC(=O)NC(C)c1c(-n2cccc2)sc2c1CCN(CC)C2 (configuration not stated)	i
Cc1cc(Cl)ccc1OCC(=O)N(Cc1ccc(N(C)C)cc1)CC1CCCO1 (configuration not stated)	i
CCCCn1c(CNC(=O)c2ccc(OC)cc2)nnc1SCC(=O)Nc1ccccc1	i
CC1=C(C(=O)Nc2cccnc2)C(c2cccc(Br)c2)n2nc(SCc3ccccc3)nc2N1 (configuration not stated)	i
COc1cc(NC(=O)CSc2nc3nc(C)c(Cc4ccccc4)c(C)n3n2)cc(OC)c1OC	i
COc1ccc(N2CCN(c3csc4ccc(Cl)cc4c3=O)CC2)cc1	i
CCCCC(=O)Nc1ccc2nc(SCC(=O)N3CCc4ccccc43)sc2c1	i
SMILES	aSyn tox rescue
COc1ccc(S(=O)(=O)n2nc(C)c(S(=O)(=O)N3CCC(C)CC3)c2C)cc1OC	i
COc1ccccc1N1CCN(C(=O)c2cc3c(=O)n(Cc4cccnc4)ccc3nc2C)CC1	i
Cc1ccc(Cc2nc3ccccc3nc2SCC(=O)N2CCCCC2C)cc1 (configuration not stated)	i
CCN(CC)CCNC(=O)C1CCN(c2nn3cc(-c4ccc(F)cc4)nc3s2)CC1	i
CC1CCN(S(=O)(=O)c2ccc3c(c2)CCN3C(=O)Nc2ccccc2Br)CC1	i
CCOC(=O)C1CCN(C(=O)c2nn(-c3ccc(C)cc3)c(=O)n(C)c2=O)CC1	i
CC1=C(C(=O)Nc2ccccc2)C(c2ccc(C(=O)O)cc2)n2nc(SCC(=O)c3ccc(C)cc3)nc2N1 (configuration not stated)	i
CCOc1ccc(CCNC(=O)Cn2ccc3cc(S(=O)(=O)N4CCCCC4)ccc32)cc1	i
Cc1cccc(CSc2cn(CC(=O)N3CCCCC3)c3ccccc23)c1	i
O=C(CSc1nccn1Cc1ccc(F)cc1)Nc1ccc2c(c1)OCO2	i
COc1cc2ccccc2cc1C(=O)N1CCN(c2nc3c(C)cc(C)cc3s2)CC1	i
O=C(COc1ccc(F)cc1)OCc1cc(=O)n2nc(C3CC3)sc2n1	i
CCOC(=O)c1cccc(NC(=O)c2ccc3snnc3c2)c1	i
CC1=C(c2ccc(C)c(C)c2)S(=O)(=O)N=C1N1CCC(C(=O)N2CCC(C)CC2)CC1	i
COc1ccc(C(=O)N2CCN(c3nc4c(C)c(Cl)ccc4s3)CC2)c(OC)c1	16µM*
